Screening results: PubChem BioAssay, National Center for Advancing Translational Sciences (NCATS)
An excerpt weighted towards active compounds, which were near 5.7% of everything screened.
JMJD2A Tudor inh: blocks the human JMJD2A Tudor domain; AlphaScreen JMJD2A-Tudor / H3K4me3 peptide binding; Potency, µM (doses to about 114 µM), inactives show top-dose activity change, negative = inhibition, hits mostly inhibitors; 390,000 tested, 4.4% active; AID 504339; also: potency is read from the fitted curve at half-maximal effect; % is scaled to controls: 0 for no effect and ±100 for the full control effect; nearly all actives have a fitted effect of over 50% in size
HP1b chromo inh: inhibitors of HP1-beta chromodomain binding to methylated histone tails; P83916; AlphaScreen HP1-beta / biotin-H3K9me3 peptide binding; Potency, µM (doses to about 114 µM), for the others: at the top dose activity change, negative = inhibition, hits mostly inhibitors; 390,000 tested, 0.56% active; also: potency is read from the fitted curve at half-maximal effect; nearly all actives have a fitted effect of over 70% in size
Target sequence (P83916 whole entry, looked up): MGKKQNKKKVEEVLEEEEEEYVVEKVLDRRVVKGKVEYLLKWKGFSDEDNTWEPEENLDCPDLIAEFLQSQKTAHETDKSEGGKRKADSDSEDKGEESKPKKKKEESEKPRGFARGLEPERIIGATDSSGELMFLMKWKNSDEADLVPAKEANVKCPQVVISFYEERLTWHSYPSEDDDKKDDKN
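AlphaScreen: HP1-beta (50 nM) preformed 30 min with biotin-H3(1-18)K9me3 peptide (50 nM) in PBS pH 7.4, 0.01% Tween-20. Compound added for 30 min at RT, then streptavidin donor/nickel chelate acceptor beads (10 ug/mL) for 30 min.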
PI5P4K alpha inh: blocks human PI5P4K alpha kinase activity. PI5P4Kalpha enzyme, ADP-Glo luminescence, 60 min; hits give low values. max response, %. P48426. 330,000 tested, 1.2% active; active = max response of -50% or lower; inconclusive = between -30% and -50%; inactive = -30% or higher; also: value at the top dose of about 77 µM; % is scaled to controls: 0 for no effect and ±100 for the full control effect
Target sequence (P48426 whole entry, looked up): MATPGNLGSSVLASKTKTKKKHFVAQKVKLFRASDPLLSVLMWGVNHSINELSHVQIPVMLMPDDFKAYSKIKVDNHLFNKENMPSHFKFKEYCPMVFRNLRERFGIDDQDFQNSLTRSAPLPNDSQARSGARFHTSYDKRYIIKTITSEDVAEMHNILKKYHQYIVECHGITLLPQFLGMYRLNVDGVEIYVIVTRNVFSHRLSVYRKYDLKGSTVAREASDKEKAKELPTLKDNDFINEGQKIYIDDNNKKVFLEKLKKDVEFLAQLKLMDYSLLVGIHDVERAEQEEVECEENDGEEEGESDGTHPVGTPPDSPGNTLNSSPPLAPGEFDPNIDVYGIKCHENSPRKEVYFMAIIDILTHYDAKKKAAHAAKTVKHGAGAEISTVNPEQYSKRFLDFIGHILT
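qHTS, 1536-well: enzyme/substrate mix, compound by pin tool, 5 microM ATP final; RT 60 min; ADP-Glo reagents 1 (45 min) then 2 (30 min); luminescence.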
BAZ2B inh: BAZ2B (human) inhibition. Q9UIF8. AlphaScreen BAZ2B-H3K14Ac peptide displacement. Potency, µM (highest dose often 114 µM), for inactives: top-dose activity change, negative = inhibition, hits mostly inhibitors. 360,000 tested, 4.4% active; also: potency is read from the fitted curve at half-maximal effect; % is scaled to controls: 0 for no effect and ±100 for the full control effect; nearly all actives have a fitted effect of over 60% in size
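BAZ2B (50 nM) with biotin-H3(5-23)K14Ac peptide (50 nM) in PBS pH 7.4, 0.01% Tween-20, preformed 30 min, then compound 30 min at room temperature; top concentration 110uM. AlphaScreen streptavidin donor/nickel chelate acceptor beads (10 ug/mL final), 20 min dark, signal read.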
L3MBTL1 inh: blocks human L3MBTL1. AlphaScreen L3MBTL1–H3K9me1 peptide binding. 230,000 tested, 0.66% active. Potency, µM (titrated, usually from 57.1 µM), for inactives: top-dose activity, negative = inhibition, usual class: inhibitors. AID 485360. Q9Y468; also: potency is read from the fitted curve at half-maximal effect; % is scaled to controls: 0 for no effect and ±100 for the full control effect; nearly all actives have a fitted effect of over 60% in size
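Displacement of a biotinylated histone H3(1-15) peptide monomethylated at Lys9 (75 nM) from L3MBTL1 (50 nM) was measured by AlphaScreen after a 30 min room-temperature compound incubation; cefsulodin titration served as intraplate control.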
JMJD2E inh: JMJD2E (human) inhibition | B2RXH2 | JMJD2E catalytic domain, FDH-coupled NADH fluorescence (FDH is formaldehyde dehydrogenase) | Potency, µM (doses to about 57.1 µM), inactives show at the top dose activity change, negative = inhibition, actives largely listed as inhibitors | 230,000 tested, 1.6% active | AID 2147; active = well fitted inhibition curve with a large enough effect, not every such curve was filed as active; inconclusive = small, poorly fitted or top-dose-only effect, or another doubt; inactive = no such curve, though single readings can be large or run the other way;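 also: potency is read from the fitted curve at half-maximal effect; 0% = wells with enzyme and -100% = buffer wells without enzyme; nearly all actives have a fitted effect of over 50% in size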
* hit, by the source's call; ? = inconclusive; · = not tested or not shown; ! = not confirmed by another sample; [ ] = dose if it differs, or a comment. Unless noted, calls follow the shape of the dose curve; as a rule, active = well fitted inhibition curve with a large enough effect; inconclusive = small, poorly fitted or top-dose-only effect; inactive = no such curve, though single readings can be large or run the other way.

SMILES | JMJD2A Tudor inh | HP1b chromo inh | PI5P4K alpha inh | BAZ2B inh | L3MBTL1 inh | JMJD2E inh
COc1ccc(OC)c(C(c2nnnn2C2CCCC2)N2CCN(c3ccccc3F)CC2)c1 (stereo unspecified) | -34.0% | -1.7% | 4.8 | 50.1µM* | -7.4% | -6.1%
CCOC(=O)c1ccc(S(=O)(=O)Nc2cc(S(=O)(=O)N3CCOCC3)ccc2O)cc1 | ? | ? | ? | · | 7.3% | ·
CCn1c(C)nc2cc(C(=O)NNS(=O)(=O)c3c(F)cc(F)c(Cl)c3F)ccc21 | 25.1µM* | 17.1% | 1.5 | -19.8% | 5.5% | -0.3%
COc1ccc(-n2cc(-c3ccc(Cl)cc3)[nH]c2=S)cc1 | 0.0% | 47.0% | -4.8 | -2.0% | -3.7% | -27.2%
C#CCN1C(=O)S/C(=C/C=C/c2ccc(N(C)C)cc2)C1=O | 25.1µM* | 20µM* | -6.1 | 10µM* | ? | -16.6%
COc1ccc(OCCCN2CCCC(C)C2)cc1 (stereo unspecified) | -22.0%[57.1 µM] | ? | -8.2 | -34.8% | 0.9% | -14.6%
COc1cc(OC)cc(C(=O)Nc2cccc(C(C)=O)c2)c1 | 2.4% | 22.1% | 1.3 | -0.9% | 34.1%[11.4 µM] | 1.9%
CSc1ccc(/C=N/NC(=O)CN2CCN(Cc3ccc(C)cc3)CC2)cc1 | -6.4% | 27.2% | 5.5 | 9.2% | 1.8% | -3.6%
O=C(CCN1C(=O)/C(=C/c2ccccc2Cl)SC1=S)Nc1ccccc1C(=O)O | ? | -9.6% | -28.3 | 35.5µM* | · | ·
N#Cc1ccc(/C=C(\C(=O)C(=O)O)c2ccc3ccccc3n2)cc1 | 1.4% | 30.1% | 7.8 | 79.4µM* | · | ?
O=C1/C(=C\c2cccnc2)CCc2ccccc21 | -15.8% | 29.2% | 0.9 | 0.9% | 0.8% | -5.9%
CCCCNc1nc(C#N)nc(Nc2ccccc2)n1 | -2.1% | · | · | · | · | ·
Cc1cccc(C(C)(C)C)c1OCCn1ccnc1 | 1.26µM* | 50.1µM* | 2.7 | 79.4µM* | -3.9% | -4.8%
Cc1nc(-c2ccccc2)sc1-c1ccc(SCC(=O)NCc2ccccc2Cl)nn1 | -23.1% | 7.4% | · | -13.3% | · | ·
Cc1ccc2[nH]c3c(c2c1)CN(C(=O)CN1CCN(c2ccccn2)CC1)CC3 | -34.6% | -1.8% | · | 50.1µM* | -8.1% | -24.5%
CCCn1c(=O)n(C)c(=O)c2c(SCC(=O)NCc3ccco3)nc(C3CC3)nc21 | 79.4µM* | 8.5% | -1.1 | -26.5% | · | 0.0%
CCOc1ccc(/C=C2\CCC(C3CCCC3)C2=O)cc1 (stereo unspecified) | 5.5% | 23.8% | 8.3 | 3.3% | · | ·
OC(COC(c1ccc(Cl)cc1)c1ccc(Cl)cc1)CN1CCCC1 (stereo unspecified) | -20.5% | 7.0% | · | -11.4% | · | -5.1%
Cc1ccc(Nc2nc(N)c([N+](=O)[O-])c(N3CCCC(C)C3)n2)cc1C (stereo unspecified) | 25.1µM* | ? | 2.1 | ? | -1.8% | -2.7%
CN(C(=O)COC(=O)c1ccc([N+](=O)[O-])cc1)c1ccccc1 | -24.8% | 10.9% | -0.2 | -25.8% | · | -4.8%
O=C(NN=Cc1ccccc1C(=O)O)C(=O)NN=Cc1ccccc1C(=O)O | 50.1µM* | 12.3%[57 µM] | -2.3 | · | · | ·
CCOC(=O)c1c(N2C(=O)Nc3ccccc3N2O)n[nH]c1-c1cccc(Cl)c1 | -11.9% | 28.7% | -65.6* | 4.9% | · | -18.5%
COC(=O)c1c(NC(=O)c2cc(=O)c3ccc(C)c(C)c3o2)sc2c1CCCC2 | -9.7% | 43.4% | · | -8.7% | · | ·
COc1cc(NC(=O)Nc2cccc(Cl)c2)c(OC)cc1NC(=O)CN1CCCCC1 | 44.7µM* | ? | 18.0 | 39.8µM* | -5.7% | -9.3%
Cc1ccccc1OCC(=O)OCC(=O)Nc1ccc(Cl)cn1 | -13.9% | 30.6% | -2.0 | 2.8% | -0.5% | ·
Cc1cc(Br)ccc1OCCn1ccnc1 | 4.47µM* | 22.4µM* | 0.1 | 50.1µM* | -6.9% | ?
CC/C(C)=N/Nc1nc(-c2cc3cccc(OC)c3oc2=O)cs1 | -25.6% | 13.6% | -60.2* | -1.5% | -4.5% | -10.4%
CC1(C)OC(C(O)(c2ccccc2)c2ccccc2)[C@@H](C(O)(c2ccccc2)c2ccccc2)O1 (stereo partly specified) | -28.9% | 37.8% | 9.2 | -6.9% | -2.0% | ·
Fc1ccccc1CNCCC(Cc1ccccc1)c1ccc2c(c1)OCO2 (stereo unspecified) | -24.4% | -4.3% | 2.3 | -30.6% | -4.4% | 9.2%
